In PubChem BioAssay (NCI):
Several values for one entry are separate records, joined by “and”; a condition that tells them apart may be missing. Identical values can stand only once. The panel holds about 83,000 compounds, 20% with a hit somewhere; the sample as a whole holds those more often.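 Treatment: one concentration, 48 hours, 96-well format. Scoring: percent growth, with anything below 10 considered active.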 A number with no mark means an inactive call. Activity calls are given as the source filed them.

Test system: HT29 colon
Assay: NCI-60 one-dose screen, 48 h (100 = growth as untreated, 0 = no growth, -100 = all killed)
Conditions: 10 µM
Description: Growth inhibition of the HT29 human tumor cell line is measured as a screen for anti-cancer activity. Cells are grown in 96 well plates and exposed to the test compound for 48 hours. Compounds are tested at a single concentration, which is 10^-5 M for most compounds. The reported endpoint is percent growth (GI% or GIPRCNT), where numbers from 0 - 100% represent growth inhibition, and numbers from -100% - 0 represent cell death. For example, a value of 40 represents 60% growth inhibition. A value of 0 means no net growth occurred over the course of the experiment. A value of -40 indicates 40% of cells at the beginning of the experiment died by the end of the experiment. A value of -100 means all cells are dead at the end of the experiment.
NCI-60 Human Tumor Cell Lines Screen was performed using the standard one-dose NCI protocol, which is described in more detail at https://dtp.cancer.gov/discovery_development/nci-60/default.htm.
Compounds with GIPRCNT values below 10 were considered active. Activity score was based on GIPRCNT using the following formula: […]
Score is 0 for GIPRCNT values of 100 or above, 50 for GIPRCNT values of 0, and 100 for GIPRCNT values of -100.

| Structure (SMILES) | growth |
| --- | --- |
| O=C(O)CCCc1ccc(N(CCCl)CCCl)cc1 | 85.7% and 74.5% |

Same assay, conditions: 10 µM unless noted

| Structure (SMILES) | growth |
| --- | --- |
| O=[N+]([O-])c1cc(Br)c(O)c(Br)c1 | 95.6% |
| CCCC[C@H]1C(=O)O[C@H](C)[C@H](NC(=O)c2cccc(NC=O)c2O)C(=O)O[C@@H](C)[C@@H]1OC(=O)CC(C)C | 49.5% |
| O=C(Cc1ccccc1)c1ccccc1 | 106% |
| CCCCCCCCCCCCCCCCCCn1cc[n+](C)c1 | -42.1% (active) and -36.8% (active) |
| CC12CCC3C(CCC4CC(O)CCC43C)C1CCC2=O (stereo not given) | 102% |
| CC[C@H](C)[C@H]1O[C@]2(C=C[C@@H]1C)C[C@@H]1C[C@@H](C/C=C(\C)[C@@H](O[C@H]3C[C@H](OC)[C@@H](O[C@H]4C[C@H](OC)[C@@H](NC)[C@H](C)O4)[C@H](C)O3)[C@@H](C)/C=C/C=C3\CO[C@@H]4[C@H](O)C(C)=C[C@@H](C(=O)O1)[C@]34O)O2 | -64.3% (active) |
| CC1(C)N=C(N)N=C(N)N1c1ccc(CCC(=O)Nc2ccc(S(=O)(=O)F)cc2)cc1 | 9.44% (active) |
| CCCN1C(=O)NC(=O)C(CC)(N2C(=O)c3c(F)c(F)c(F)c(F)c3C2=O)C1=O (stereo not given) | -66.6% (active) |
| Nc1ccc(P(=O)(O)O)cc1 | 104% and 103% |
| Cc1cc(N(CCCl)CCCl)ccc1/C=N\NC(=O)c1cccnc1 | 90.9% and 101% |
| C=C1C(=O)OC2CC3(C)OC3C3OC3C3=CC(OC3=O)C12 (stereo not given) | 98.2% and 79.6% |
| CC[C@H](C)[C@H](NC(=O)[C@H]1CCCCN1C)C(=O)N(C)[C@H](C[C@@H](OC(C)=O)c1nc(C(=O)N[C@@H](Cc2ccccc2)C[C@H](C)C(=O)O)cs1)C(C)C | -18.7% (active) |
| C[C@]12CCC3[C@@H](C[C@@H]4SC(Nc5ccccc5)=N[C@@]45CC(=O)CC[C@]35C)[C@@H]1CCC2=O (stereo not given in full) | -55.6% (active) |
| ClCc1ccc(Cl)c(Cl)c1 | 109% |
| O=C/C=C/c1ccco1 | 95.1% |
| COc1ccn(C)c(=O)c1C#N | 78.8% |
| C/C(=N/OC(=O)N(C)C)c1ccc(Cl)c(Cl)c1 | 95.2% |
| C(=NC1CCCCC1)=NC1CCCCC1 | 101% and 91.9% |
| O=C(O)C1C(C(=O)O)C2(Cl)C(Cl)=C(Cl)C1(Cl)C2(Cl)Cl (stereo not given) | 103% |

| Structure (SMILES) | growth |
| --- | --- |
| Cn1cc(C(=O)C[n+]2ccccc2)c2ccccc21 | 105% |
| CC1=C([Te]c2ccccc2)C(=O)c2ccccc2C1=O | -22.7% (active) |
| C[C@]12C[C@H](c3ccoc3)OC(=O)[C@H]1CC[C@@]1(C)[C@@H]2[C@H]2C=C[C@]1(O)C(=O)O2 | 82.3% |
| C[C@]12CCc3sc(Nc4ccc(F)cc4F)nc3C1=CC[C@@H]1[C@@H]2CC[C@]2(C)C(=O)CC[C@@H]12 | 30.1% |
| CSc1cc(/C=C(\C)[C@@H]2C[C@@H]3O[C@]3(C)CCC[C@H](C)[C@H](O)[C@@H](C)C(=O)C(C)(C)[C@@H](O)CC(=O)O2)n(CCNC(=O)OC(C)(C)C)n1 | 28.2% |
| CCCCOC(N)=O | 107% |
| COC(=O)CCP(CCC(=O)OC)c1ccccc1 | 106% |
| CCC1(NC(=O)c2cc(F)c(F)c(F)c2F)C(=O)NC(=O)N(C(C)C)C1=O (stereo not given) | 76.6% |
| Cc1cc[n+](CCc2ccccc2)cc1 | 98.4% and 92.6% |
| COC(=O)C1=CCCN(C)C1 | 106% and 104% |
| C[C@]12CC[C@H]3[C@@H](C[C@@H]4SC(Nc5ccccc5)=N[C@@]45C/C(=N/O)CC[C@]35C)[C@@H]1CCC2=O | 32.1% |
| COC(=O)C12C3C4C1C1C2C3C41NC(=O)c1csc([C@@H](C[C@H](C(C)C)N(C)C(=O)[C@@H](NC(=O)[C@H]2CCCCN2C)C2CC2)OC(C)=O)n1 (stereo not given in full) | -16.7% (active) |
| C=CC[PH+](c1ccccc1)c1ccccc1.C=CC[PH+](c1ccccc1)c1ccccc1.[Pt+2].[S-]c1ncccn1.[S-]c1ncccn1 | 0.0923% (active) |
| C[C@H](O)CCC(=O)c1ccoc1 | 106% |
| O=C=Nc1ccc(Br)cc1 | 118% |
| N#CC(C#N)=C(C#N)C#N | 110% |
| O=CC1(c2ccccc2)CCN(Cc2ccccc2)CC1 | 107% |
| CC[C@@H](C)C(=O)O[C@H]1[C@H](O)[C@H]2[C@@H](CN3C[C@@H](C)CC[C@H]3[C@@]2(C)O)[C@@H]2C[C@]34O[C@]5(O)[C@@H](OC(=O)[C@@](C)(O)CC)CC[C@@]3(C)[C@@H]5[C@@H](OC(C)=O)[C@@H](OC(C)=O)[C@H]4[C@@]21O | 112% |
| Cc1ccc(NC2=N[C@]34CC(=O)CC[C@]3(C)[C@H]3CC[C@]5(C)C(=O)CC[C@H]5[C@@H]3C[C@@H]4S2)c(C)c1 | 3.81% (active) |

Same assay, conditions: 75 µM

| Structure (SMILES) | growth [%] |
| --- | --- |
| O=C(O)CCCc1ccc(N(CCCl)CCCl)cc1 | 45.2 |
